Screening results deposited in PubChem by several laboratories.
This is a sample that favours compounds with a hit; in the whole collection about 2% have one here.
CHT inh = inhibitors of human choline transporter CHT; Q9GZV3; CHT-expressing cells, membrane potential dye, choline response; stronger effect = lower value; B-score at 10 µM; 310,000 compounds, 0.86% hits; AID 488975;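 active means B-score over 3 SD under the library average, and starting fluorescence ratio not unusually high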;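 further: choline stimulus applied at its EC90 after an EC20 pre-addition; B-score computed on integrated fluorescence ratio after choline addition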
Target sequence (Q9GZV3 whole entry, looked up): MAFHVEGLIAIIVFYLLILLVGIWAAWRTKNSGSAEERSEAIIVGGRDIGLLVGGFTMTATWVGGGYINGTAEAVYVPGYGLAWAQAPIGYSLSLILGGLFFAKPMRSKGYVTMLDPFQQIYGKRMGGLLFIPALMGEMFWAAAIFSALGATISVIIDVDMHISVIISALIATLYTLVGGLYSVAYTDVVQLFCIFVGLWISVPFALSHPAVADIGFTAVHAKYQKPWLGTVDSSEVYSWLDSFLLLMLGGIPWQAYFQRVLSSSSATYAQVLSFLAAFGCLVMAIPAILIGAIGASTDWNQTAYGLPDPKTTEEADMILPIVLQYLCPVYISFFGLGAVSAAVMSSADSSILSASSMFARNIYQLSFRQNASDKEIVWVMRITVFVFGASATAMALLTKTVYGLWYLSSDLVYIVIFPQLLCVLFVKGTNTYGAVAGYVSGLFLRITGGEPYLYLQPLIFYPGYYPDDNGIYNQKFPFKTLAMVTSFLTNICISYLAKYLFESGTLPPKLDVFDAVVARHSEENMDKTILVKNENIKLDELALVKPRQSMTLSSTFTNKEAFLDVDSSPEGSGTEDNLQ
TAG inh = inhibitors of triacylglycerol accumulation; inhibition, % at 12.5 µM; 230,000 compounds, 0.66% hits; AID 651582; H9c2 cells, Nile Red lipid (TAG) fluorescence; cells loaded with 200 µM oleic acid;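 active means pattern-corrected inhibition of lipid staining of at least 50% with the nuclear-stain viability signal not falling by more than 50%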;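 further: 0% = DMSO wells and 100% = triacsin C control wells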
CHT PAM = human CHT allosteric activation | B-score at 10 µM | 310,000 compounds, 0.49% hits | Q9GZV3 | AID 488977 | CHT-expressing cells, membrane potential dye, choline EC20; stronger effect = higher value; LV-AA mutant CHT in HEK293 cells;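 active means initial fluorescence not abnormally high and integrated response B-score, plate-corrected, over 3 SD above library mean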
Kir21 block = inhibitors of mouse Kir2.1 inward-rectifier potassium channel. P35561. HEK293-Kir2.1, FluxOR thallium flux fluorescence; stronger effect = lower value. B-score at 10 µM. 310,000 compounds, 0.85% hits. AID 1672;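 active means fluorescence ratio B-score at or below minus 3 SD of library scores, with starting-brightness B-score within 2 SD, cut at about -4.2 in these data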;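 further: channel flux triggered by added potassium and thallium sulfate stimulus; B-score of peak minus minimum fluorescence over baseline after thallium stimulus; more negative B-score means stronger Kir2.1 block with less thallium influx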
Numbers without * were called inactive; i = inactive; nt = no result shown.

SMILES	CHT inh	TAG inh	CHT PAM	Kir21 block
Cc1cccc(CN2CCC(C(=O)Nc3ccc(Oc4cccnc4)cc3)CC2)c1	i	9	i	-4.3*
CN(C)c1cc[n+](CC[n+]2ccc(N(C)C)cc2)cc1	i	-22	i	-0.2
CC(C)c1ccc(OCC(O)CNC(C)c2ccccc2)cc1 (stereo unspecified)	i	nt	i	-6*
CC(C)Cn1c(-c2cccs2)nc2ccccc21	i	-5	i	-4.5*
CCn1c(COc2ccccc2)nc2ccccc21	i	-25	i	0.94
O=C(Nc1cccc(-c2csc(Nc3ccc(Cl)cc3)n2)c1)c1ccccc1	i	42	i	1.9
CC(Oc1ccccc1)c1ccnn1S(=O)(=O)c1ccccc1 (stereo unspecified)	i	-8	i	-8.6*
Cc1[nH][nH]c(=O)c1C(c1ccc(-c2cccc(Cl)c2)o1)c1c(C)[nH][nH]c1=O	i	5	i	-6.6*
COc1ccc([N+](=O)[O-])c(OC)c1C(=O)NC(=O)Nc1nc(C)nc(C)n1	i	18	i	-0.08
CN(C)CCNC(=O)c1cccc2nc3c(ccc4ccccc43)nc12	nt	51*	nt	nt
O=S(=O)(c1ccccc1)N(Cc1ccccc1)c1ccccn1	i	2	i	-6.7*
CCCCCCCCN1[C@@H](CC(=O)O)c2cc(C(F)(F)F)ccc2S1(=O)=O	i	-11	i	-0.07
N#C/C(=C\c1ccccc1)C(=O)N1CCN(c2ccccc2F)CC1	i	nt	i	-5.1*
Oc1ccccc1/C=N/Nc1nc2ccccc2o1	i	63*	i	-0.84
CN(C)C1=NC[C@H](Cc2ccccc2)N1CC1CCCCC1	i	0	i	nt
CCC(OC(=O)c1nsc(Cl)c1Cl)C(=O)NCC1CCCO1 (stereo unspecified)	i	nt	i	-0.08
Cc1cn([C@@H](CCCCNC(=O)OC(C)(C)C)C(=O)NCCCCCCCCCCC(=O)N2CCN(C(=O)OC(C)(C)C)CC2)nn1	-5.8*	-39	i	nt
COc1ccc(CNc2ccc(Cl)cc2)cc1Cn1ccnc1	i	nt	i	-4.3*
CCC(C)(C)NC(=O)CSc1nc(Cc2ccccc2)nc2ccccc12	i	-5	i	-1.5
CCc1ccc(CNc2ccc3c(c2)ncn3CC)cc1	i	nt	i	-0.44
COc1cccc(NC(=O)CSc2nnc(-c3ccco3)c(-c3ccco3)n2)c1	-7.4*	nt	i	-1.1
Cc1c(CCOC(=O)c2ccccc2)sc[n+]1Cc1ccccc1	i	nt	i	1.7
COc1ccc(-c2n(CC(=O)OC3CC(C)CCC3C(C)C)c3ccccc3[n+]2C)cc1 (stereo unspecified)	nt	nt	nt	-13*
CC1CCN(CCCCOc2ccc(C(=O)c3ccccc3)cc2)CC1	i	19	i	-5.5*
CCCn1c(SCC(=O)c2cc(C)n(C3CC3)c2C)n[nH]c1=O	nt	9	nt	nt
SMILES	CHT inh	TAG inh	CHT PAM	Kir21 block
Cc1ccccc1-n1ccnc1SCC(=O)NC1CCCC1	i	nt	i	-1.7
NC(=O)CCCn1c(C(=O)c2ccc(Cl)cc2)c2ccc(C(F)(F)F)cc2[n+]1[O-]	i	-16	i	0.15
O=C1NC(=S)SC1=C1CCCCCC1	-6*	nt	i	-0.38
C=CCNCCOc1ccc(C(C)(C)c2ccccc2)cc1	i	nt	i	-12*
c1coc(CN=C2NC(=NCc3ccco3)c3ccccc32)c1	i	nt	i	-6.2*
Cc1cc(OCc2cc(C(=O)N(C)CC3CCOCC3)no2)cc(C)c1Cl	i	nt	i	-5.1*
CN(C)CCCOc1ccc2c(c1)Sc1ccccc1CC2=O	i	nt	i	-4.2*
CCOC(=O)C1CCCN(C(=O)Cc2ccc(OC)c(OC)c2)CC1 (stereo unspecified)	nt	-27	nt	nt
COc1ccc(S(=O)(=O)Nc2ccc(F)c(F)c2)cc1Cl	-6.4*	nt	i	-1.2
CC(C)Oc1ccc(C(=O)Nc2c3c(nn2C(C)(C)C)CS(=O)(=O)C3)cc1	i	nt	i	2.4
Cc1cc(C)nc(N2CCCC(CCC(=O)NCc3ccc(F)c(F)c3)C2)n1 (stereo unspecified)	i	-2	i	-1.3
O=C1Cc2ccccc2Sc2cc(OCCCN3CCCCC3)ccc21	i	nt	i	-8.7*
CCOc1cc(CNC2CCCC2)cc(Cl)c1OCc1ccc(F)cc1	i	nt	i	-11*
